High-throughput results as filed in PubChem BioAssay.
Pf Dd2 growth: qHTS Primary assay for Inhibitors of Plasmodium falciparum Dd2 growth in vitro | P. falciparum Dd2 growth, SYBR Green, 72 h | Potency, µM (highest dose often 28.9 µM), inactives show at the highest dose activity, negative = inhibition, usual class: inhibitors | hit rate 4.3% among 120,000 | AID 1347417, 2020; active = well fitted inhibition curve with a large enough effect;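 also: plate controls were DMSO vehicle for no effect and reference drug for full effect; nearly all actives have a fitted effect of over 65% in size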
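Infected erythrocytes (Dd2, 0.3% parasitemia, 2.5% hematocrit final) are added to compound in RPMI-1640/Albumax II medium, grown 72 h at 37C in low oxygen, then lysed with saponin/Triton-X containing SYBR Green and read by fluorescence.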
An asterisk follows results filed as active; i = inactive; [ ] = dose if it differs, or a comment. The entries come from a sample that favours hits as a whole. Potency is read from the fitted curve at half-maximal effect.

SMILES | Pf Dd2 growth
CCNc1ncnc2sc3c(c12)CCN(Cc1ccc[nH]1)C3 | 1µM*
Cc1nc2ccccc2n1CC(O)COc1ccc(C(=O)O)cc1 (configuration not stated) | 17%
O=C(Nc1ccc(F)cc1)C1CCN(c2cc(C(F)(F)F)ncn2)CC1 | i
CCCN1CCCC2(Cc3ccccc3CN(C(=O)C3CCN(C)CC3)C2)C1 (configuration not stated) | -18%
COC[C@@H]1CN(S(=O)(=O)c2ccc(C)c(F)c2)C[C@H]1C(N)=O | 3%
O=C(Nc1ccc(F)cc1)[C@@H]1C[C@@H](c2cccc(C(F)(F)F)c2)N(CC2CCOCC2)C1 | -36%
CCN(CC)C(=O)N1CCCOCCNC(=O)[C@@H]2CCC[C@@H]21 | 24%
O=C(CCc1ccccc1)N1CCC(c2nc(C3CCOCC3)no2)C1 (configuration not stated) | 6%
COc1cccc(-c2cc(-c3c(C)noc3C)c3cncn3c2)c1OC | -19%[44.1 µM]
COc1ccc(-c2nc(C(C)C)nc3c2CCN(C(=O)Nc2ccc(Cl)cc2)CC3)cc1 | i
CC(=O)NC[C@@H]1C=C(C)[C@H](Cc2nc3ccccc3[nH]2)C[C@H]1C(C)C | -24%[44.1 µM]
O=C1c2[nH]nc(-c3ccccc3)c2C(c2ccccc2)N1c1cccc(C(F)(F)F)c1 (configuration not stated) | i
Cc1ccc(CNC(=O)c2ccc(NC(=O)c3cc4c(=O)[nH]c(C)cn4n3)cc2)cc1 | 4µM*
